Hit rate of the full screen: of about 300,000 compounds, about 2,400 (0.8%) were called active. The entries come from a sample that favours actives as a whole. Values without a mark were called inactive.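 The calls were made as follows: active = Every replicate reaches about 75%, or at least half do and their mean reaches it too (limit read from the data); inconclusive = At least half of replicates reach the limit but their mean does not; inactive = Under half of replicates reach the limit.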

This assay is described as follows: INS-1E beta cell survival under cytokines – luminescence, primary screen (AID 435005).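 Also: 0% = cytokine-treated negative control wells and 100% = positive control rescue; higher means more ATP so stronger rescue from cytokine killing.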 The conditions noted are these: INS-1E cytokine-induced death, ATP luminescence, 48 h; hits give high values; percent of positive-control rescue, neutral wells zero; concentration not given here.
Take `COc1ccc(S(=O)(=O)N2CCCCCC2)cc1NC(=O)Cc1ccc(OC)c(OC)c1`: the protection from apoptosis is -0.791%.
Take `Cc1ccc(-c2c[n+](CC(=O)Nc3ccccc3)c3n2CCC3)cc1`: the protection from apoptosis was -4.97%.
As to `COc1ccc(S(=O)(=O)N2CCOCC2)cc1NC(=O)CSc1nnc(NC2CC2)s1`, the protection from apoptosis is 0.467%.
Take `CCC(=O)NC(Nc1nc2ccc(C)cc2s1)(C(=O)OC)C(F)(F)F` (centres undefined): the protection from apoptosis was -2.12%.
On to `CC(C)n1cnc2c(NCc3ccccc3)cc(OCC3CCN(C)CC3)cc21`, for which the protection from apoptosis is -8.55%.
On to `Nc1nonc1-n1nnc(C(=O)N/N=C\c2ccncc2)c1CN1CCCCC1`, for which the protection from apoptosis is -8.98%.
`COc1ccccc1-c1sc2ccccc2c1C#CC1(O)CCCCC1`: the protection from apoptosis is -12%.
With `COc1cccc(/C=N/Nc2cc(C)nc(-c3ccccc3O)n2)c1O`, the protection from apoptosis is 83.1% (active).
For the molecule `O=C(Cc1ccc2c(c1)CCCC2)Nc1ccccc1Cl`, the protection from apoptosis was 9.68%.
Take `O=C(NCCc1c[nH]c2ccccc12)C1CCN(Cc2ccc(Br)cc2)CC1`: the protection from apoptosis is -12.4%.
Take `CCOc1ccc(-n2c(O)c(/C=N/c3ccnn3Cc3ccncc3)c3ccccc3c2=O)cc1`: the protection from apoptosis is -6.16%.
`COc1cc(C(=O)OCc2cc(=O)n3ccsc3n2)ccc1OC(C)C`: the protection from apoptosis is -0.396%.
`Cc1ccc(NS(=O)(=O)c2ccc(C(C)C)cc2)cc1S(=O)(=O)N1CCOCC1`: the protection from apoptosis is 4.91%.
For `Cc1cc(N/N=C\c2ccc(Br)cc2)nc(-n2nc(C)cc2C)n1`, the protection from apoptosis is 101% (active).
The same measure for `CCCOc1ccc(C(=O)NCCc2ccccc2)cc1`: 9.99%; for `CC(=O)Nc1ccc(S(=O)(=O)Nc2ccc(N3CCCCC3)cc2)cc1`: 119% (active); for `Cc1ccccc1NC(=O)CSC(=O)c1ccccc1`: -2.98%.
For `O=C(Nc1cc(S(=O)(=O)N2CCCCC2)ccc1Cl)C1COc2ccccc2O1` (centres undefined), the protection from apoptosis was 3.53%.
For the molecule `CS(=O)(=O)c1ccc2nc(NC(=O)c3ccc(N4CCCC4=O)cc3)sc2c1`, the protection from apoptosis was 2.56%.
Consider `Cc1csc2nc(COC(=O)c3cccc(N(C)C)c3)cc(=O)n12`, for which the protection from apoptosis is 0.447%.
As to `Cn1nccc1C(=O)NC1CCCc2c1cnn2-c1ccccc1F` (centres undefined), the protection from apoptosis is 111% (active).
The same measure for `O=C(CCCOc1ccccc1)NNC(=O)c1ccc(Cl)cc1`: -1.22%; for `Cc1cc2nc(-c3ccc(NC(=O)c4cccnc4)cc3)oc2cc1C`: 104% (active).
Take `O=C(c1cccc(Cl)c1)N1CCN(Cc2ccccc2)CC1`: the protection from apoptosis is -9.96%.
For the molecule `CC(=O)c1c(C)oc2ccc(NS(=O)(=O)c3ccc(C(=O)O)cc3)cc12`, the protection from apoptosis is -1.56%.
For `CC(=O)Nc1ccc(NC(=O)COc2ncnc3ccccc23)cc1`, the protection from apoptosis is 1.06%.
Take `O=C(Nc1nc2ccc([N+](=O)[O-])cc2s1)c1ccc(S(=O)(=O)N2CCCc3ccccc32)cc1`: the protection from apoptosis was 113% (active).
For the molecule `CSc1nc(-c2ccccc2)nc(C(Cl)Cl)n1`, the protection from apoptosis is 105% (active).
The same measure for `COCCCNC(=O)CC1C[C@H](C(=O)N2CCCCC2)[C@@]2(CCc3ccccc3)c3[nH]c4ccccc4c3CCN2C1=O` (some centres undefined): -3.93%; for `O=C(NCCc1ccc(C(F)(F)F)cc1)c1ccc2c(c1)OCO2`: 5.32%.
As to `COc1cc(/C=N/NC(=O)c2ccoc2C)ccc1OCCN1CCCCC1`, the protection from apoptosis was -1.12%.
On to `CCC(=O)/C(=C(/O)c1ccccc1)c1nc2ccccc2[nH]1`, for which the protection from apoptosis was -5.02%.
For the molecule `Cc1cc(C(=O)NNC(=O)c2ccccc2O)c(C)o1`, the protection from apoptosis is -1.18%.
The same measure for `CCCCCCSc1ccc(-c2nc3ccc(Cl)cn3c2NCc2ccccc2)cc1`: -14.3%; for `CCc1ccc(-c2nn(-c3ccccc3)cc2CSC(=N)N)cc1`: 89.4% (active); for `CC(=O)NC(=S)Nc1ccc(NC(=O)c2cccnc2)cc1`: -1.43%.
For `CC(C)(C)C(=O)Nc1ccc(C(=O)N/N=C/c2ccccc2OC(=O)c2ccc(Cl)cc2Cl)cc1`, the protection from apoptosis is 87.8% (active).
Regarding `O=C(/C=C/c1cccc([N+](=O)[O-])c1)N1CCN(Cc2ccccc2)CC1`, the protection from apoptosis was -1.33%.
With `CC(=O)C[C@H](O)CC(=O)[C@@H]1OC(=O)[C@@H](C)C/C=C\Cc2ccccc21` the figure was -6.43%; with `COc1cc(C(=O)NCC(c2ccco2)N2CCCC2)ccc1OCc1ccccc1` (centres undefined), 0.158%.
With `Cc1ccc(OCCCn2c(=O)oc3ccccc32)cc1`, the protection from apoptosis is 1.16%.
Take `O=C(NCC#CCSc1nnc(-c2cccc3ccccc23)o1)c1cccs1`: the protection from apoptosis is 109% (active).
Take `O=C(Cc1nc2ccccc2[nH]c1=O)c1ccc(Cl)cc1`: the protection from apoptosis was -0.338%.
As for `Oc1ccc(N=Nc2nccs2)c(O)c1`, the protection from apoptosis is 98.3% (active).
In the case of `COc1cccc(OCc2cc(C(=O)N3CCN(C(=O)c4ccco4)CC3)no2)c1`, the protection from apoptosis is -1.9%.
With `C/C(=N\NC(=O)Cc1ccc(Br)cc1)c1cccnc1` the figure was -3.84%; with `C=CCC[C@H](Cc1ccc(F)cc1)C(=O)OC[C@@H](NC(=O)[C@@H](CC=C)CC(=O)N[C@H](CO)Cc1ccccc1)C(C)(C)C`, 5.28%.
The same measure for `COc1cc(SC)ccc1C(=O)NNC(=O)C1COc2ccccc2O1` (centres undefined): -1.75%.
With `COc1ccc(OCCCC(=O)Nc2cccc(S(=O)(=O)N3CCCCCC3)c2)cc1` the figure was -3.4%; with `Oc1ccc(Br)cc1/C=N/Nc1ccccn1`, 133% (active); with `CN(Cc1cccnc1)C(=O)c1cc(COc2ccc3ncccc3c2)on1`, 101% (active).
In the case of `C[C@H](CO)N1C[C@H](C)[C@@H](CN(C)S(=O)(=O)c2ccc(F)cc2)Oc2ccc(NC(=O)CCC(F)(F)F)cc2C1=O`, the protection from apoptosis is -4.6%.
As for `Cc1cc(Nc2ccccc2)n(C(=O)c2ccc(N)cc2)n1`, the protection from apoptosis was -16.4%.
For the molecule `Cc1ccc(C(=O)Nc2ccn(C)n2)cc1`, the protection from apoptosis was -7%.
With `O=C(Cn1cnc2c(OCc3ccccc3)ncnc21)NCc1nc2ccccc2[nH]1`, the protection from apoptosis is -9.45%.
For the molecule `Cc1ccc(NC(=O)Cn2cnc3c(OCc4ccccc4)ncnc32)cc1C`, the protection from apoptosis was -4.68%.
As for `Cc1nc2ccccc2nc1N/N=C/c1ccc(O)cc1O`, the protection from apoptosis was 86.1% (active).
Take `NS(=O)(=O)c1ccc(CNC(=O)c2cccc(S(=O)(=O)N3CCc4ccccc43)c2)cc1`: the protection from apoptosis is 1.37%.
The same measure for `COc1cccc2sc3cc(NCC[C@@H]4CCCN4C)ccc3c(=O)c12`: -2.22%.
With `O=C(Nc1ccc(C(F)(F)F)cc1)c1cccc(-n2cnnn2)c1` the figure was 8.03%.
As for `COc1cc2cc(C(=O)N/N=C/c3cccc(OC)c3OC)[nH]c2cc1OC`, the protection from apoptosis is 0.139%.
For `COc1ccc(CCNC(=O)COC(=O)C2CC2C)cc1` (centres undefined), the protection from apoptosis is 0.884%.
Consider `COC(=O)[C@]1(Cc2ccccc2)N[C@H](CN(C)S(=O)(=O)c2ccc(OC(F)(F)F)cc2)[C@@H]2C(=O)N(C)C(=O)[C@@H]21`, for which the protection from apoptosis was -3.66%.
Take `O=C(C[C@H]1C/C=C\C[C@@H](NC(=O)OCC2c3ccccc3-c3ccccc32)C(=O)O[C@@H](c2ccccc2)CNC1=O)N[C@H](CO)Cc1ccccc1`: the protection from apoptosis is 54.4%.
In the case of `NC(=O)c1c(Nc2nc3c(F)cccc3s2)sc2c1CCCC2`, the protection from apoptosis is -4.14%.
As for `COc1ccccc1S(=O)(=O)NCc1ccc(C(=O)N(C)Cc2ccc(F)cc2)cc1`, the protection from apoptosis is -4.62%.
In the case of `C/C(=N\NS(=O)(=O)c1ccccc1)c1c(O)cc(C)oc1=O`, the protection from apoptosis was -4%.
With `COc1ccc(C2(c3ccc(OC)cc3)NC(=O)N(CC(=O)Nc3cc(C)on3)C2=O)cc1` the figure was -3.35%; with `COc1ccccc1NC(=O)/C=C/C(=O)O`, -6.73%.
Consider `CCN1CCN(C(c2cccnc2)c2cc(Cl)c3cccnc3c2O)CC1` (centres undefined), for which the protection from apoptosis is 92.4% (active).
As to `CCCc1nnc(SCC(=O)Nc2ccc(C(=O)OCC)cc2)o1`, the protection from apoptosis was 1.98%.
On to `COc1ccc(NC(=O)CN(C)C(=O)c2cc(C3CC3)nn2-c2ccccc2)cc1`, for which the protection from apoptosis was -6.53%.
On to `COc1cc(/C=C/C(=O)Nc2ccc(OC)c(S(=O)(=O)N3CCOCC3)c2)ccc1OCC#N`, for which the protection from apoptosis was 4.79%.
Regarding `O=C1C=C(c2cc(C(F)(F)F)cc(C(F)(F)F)c2)C[C@@H](c2ccc3c(c2)OCO3)C1`, the protection from apoptosis is 7.25%.
With `COc1cc(NC(=O)c2ccccc2NS(=O)(=O)c2ccc(Cl)s2)cc(OC)c1` the figure was 111% (active); with `Cc1onc(-c2c(F)cccc2Cl)c1C(=O)OCC(=O)N1C(C)CCCC1C` (centres undefined), 1.7%.
Take `Cc1ccc(-c2nn(-c3ccccc3)cc2C(=O)NC2CCC(O)CC2)cc1` (centres undefined): the protection from apoptosis is 1.53%.
Turning to `Cc1cc(N2CCN(S(=O)(=O)c3ccc(C)c(C)c3)CC2)c2ccccc2n1`, the protection from apoptosis was 10.4%.
In the case of `CCOC(=O)C1=C(CN2CCCCCC2)NC(=O)NC1c1cccc([N+](=O)[O-])c1` (centres undefined), the protection from apoptosis is -5.34%.
Consider `COc1ccc2nc3n(c(=O)c2c1)-c1cc(C)ccc1C(=O)NC3Cc1ccc(O)cc1` (centres undefined), for which the protection from apoptosis is 9.76%.
For the molecule `Cc1cc(C)c[n+](-c2nc3ccccc3nc2[N-]S(=O)(=O)c2cccs2)c1`, the protection from apoptosis is -3.34%.
With `COc1cc(OC)cc(-c2cc3ccc(F)cc3cn2)c1` the figure was 3.7%; with `C=CC[C@H](CC(=O)NCCO)C(=O)N[C@@H](COC(=O)[C@@H](CC=C)Cc1ccc(F)cc1)Cc1c[nH]c2ccccc12`, 6.33%; with `C=CC[C@@H](CC(=O)N[C@H](CO)Cc1ccccc1)C(=O)N[C@@H](COC(=O)[C@@H](CC=C)Cc1ccc(F)cc1)Cc1c[nH]c2ccccc12`, 2.3%.
With `CC(=O)Nc1ccc(Nc2c3ccccc3nc3ccccc23)cc1`, the protection from apoptosis is 88.6% (active).
Regarding `CC(=O)NCCC(=O)Nc1nc(-c2ccc3c(c2)OCCO3)cs1`, the protection from apoptosis was -3.86%.
With `O=S(=O)([N-]c1nc2ccccc2nc1-[n+]1ccc(Cc2ccccc2)cc1)c1ccc(Br)s1`, the protection from apoptosis is 118% (active).
Consider `COC(=O)[C@]1(Cc2ccccc2)N[C@H](CN(C)S(=O)(=O)c2ccc(OC(F)(F)F)cc2)[C@@H]2C(=O)N(Cc3ccccc3)C(=O)[C@@H]21`, for which the protection from apoptosis is 10.5%.
With `Fc1ccc2cnc(-c3ccccc3)cc2c1` the figure was -4.87%.

Source of the values: PubChem BioAssay AID435005 (Broad Institute, 2010).
